Laboratory results reported in PubChem BioAssay (NCATS).
Records with an inconclusive call do not appear. Calls of active or inactive are those of the source. Calls follow the shape of the dose curve; as a rule, active = well fitted curve in the direction sought with a large enough effect; inconclusive = small, poorly fitted or top-dose-only effect, or another doubt; inactive = no such curve, though single readings can be large; an effect the other way counts as inactive or inconclusive.

Tests used:
[1] = qHTS Screen of the MIPE 4.0 Collection Against Ewings Sarcoma (RDES) (AID 1259252); also: nearly all actives have a fitted effect of over 35% in size; also: potency is read from the fitted curve at half-maximal effect
Method in brief: (§1)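 Log-phase cells in RPMI with 5% FBS attached for 4 h, then received compounds as a titration for 48 h at 37C, 5% CO2. Viability was read by CellTiter-Glo luminescence and normalized to DMSO and no-cell wells.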

[2] = qHTS Screen of the MIPE 4.0 Collection Against Ewings Sarcoma (TC71) (AID 1259253); also: nearly all actives have a fitted effect of over 40% in size; also: potency is read from the fitted curve at half-maximal effect
Method in brief: as §1

[3] = qHTS Screen of the MIPE 4.0 Collection Against Ewings Sarcoma (EW8) (AID 1259255); also: nearly all actives have a fitted effect of over 35% in size; also: potency is read from the fitted curve at half-maximal effect
Method in brief: as §1

[4] = qHTS Screen of the MIPE 4.0 Collection Against Ewings Sarcoma (TC32) (AID 1259256); also: nearly all actives have a fitted effect of over 45% in size; also: potency is read from the fitted curve at half-maximal effect
Method in brief: as §1

[5] = qHTS assay to identify small molecule inhibitors of chordoma cells - UCH-1 (AID 1259355); also: nearly all actives have a fitted effect of over 55% in size; also: potency is read from the fitted curve at half-maximal effect; series mostly up to about 46 µM
Method in brief: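 Cells (800/well) were seeded and left overnight at 37 C, 5% CO2, then treated with drugs at 15 concentrations plus a combination mix of auranofin, camptothecin, doxorubicin, rubitecan and topotecan. Viability after 48hr was read by CellTiter-Glo luminescence.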

[6] = qHTS assay to identify small molecule inhibitors of chordoma cells - UCH-2 (AID 1259356); also: series mostly up to about 46 µM

Measured: Potency

Cc1ccnc2c1NC(=O)c1cccnc1N2C1CC1
inactive: all assays above

CCN(C)C(=O)Oc1cccc([C@H](C)N(C)C)c1
inactive: all assays above

CC(C)OC(=O)OCOP(=O)(CO[C@H](C)Cn1cnc2c(N)ncnc21)OCOC(=O)OC(C)C
active: [2] 18.7 µM | [3] 23.5 µM
inactive: [1]

CCn1cc(C(=O)O)c(=O)c2cc(F)c(N3CCNCC3)nc21
inactive: all assays above

CCCCc1oc2ccc(NS(C)(=O)=O)cc2c1C(=O)c1ccc(OCCCN(CCCC)CCCC)cc1
active: [1] 23.5 µM | [2] 20.9 µM | [3] 16.6 µM | [4] 20.9 µM

CNS(=O)(=O)Cc1ccc2[nH]cc(CCN(C)C)c2c1
inactive: all assays above

COc1cc2nc(N3CCCN(C)CC3)nc(NC3CCN(Cc4ccccc4)CC3)c2cc1OC
active: [1] 8.33 µM | [2] 10.5 µM | [3] 7.43 µM | [4] 5.26 µM

C[C@@H](CN1CC(=O)NC(=O)C1)N1CC(=O)NC(=O)C1
active: [3] 18.7 µM
inactive: all other assays above

NNC(=O)c1ccncc1
inactive: [1] | [2] | [3] | [4]

CCCOc1ccc(C(=O)OCCN(CC)CC)cc1N
inactive: [1] | [2] | [3] | [4]

CCOC(=O)c1ccc(C#Cc2ccc3c(c2)C(C)(C)CCS3)nc1
inactive: all assays above

CCCCS(=N)(=O)CCC(N)C(=O)O (stereo not drawn)
inactive: [2] | [3] | [4]
active: [1] 14.8 µM

NCCCC(O)(P(=O)(O)O)P(=O)(O)O
inactive: all assays above

CCOC(=O)[C@H](CCc1ccccc1)N[C@H]1CCc2ccccc2N(CC(=O)O)C1=O
inactive: [5] | [6]
active: [1] 23.5 µM | [2] 20.9 µM | [3] 23.5 µM | [4] 23.5 µM

O=C(N[C@H](CO)[C@H](O)c1ccc([N+](=O)[O-])cc1)C(Cl)Cl
inactive: all assays above

NS(=O)(=O)c1cc2c(cc1Cl)NC(C(Cl)Cl)NS2(=O)=O (stereo not drawn)
inactive: all assays above

CC(C)(Sc1cc(C(C)(C)C)c(O)c(C(C)(C)C)c1)Sc1cc(C(C)(C)C)c(O)c(C(C)(C)C)c1
active: [1] 2.96 µM | [2] 20.9 µM | [4] 9.35 µM
inactive: all other assays above

CC(C)OC(=O)C(C(=O)OC(C)C)=C1SC=CS1
inactive: all assays above

OCc1ccc(-c2nn(Cc3ccccc3)c3ccccc23)o1
active: [1] 2.64 µM | [2] 14.8 µM | [3] 1.18 µM

O[C@@H](CNC[C@H](O)[C@H]1CCc2cc(F)ccc2O1)[C@@H]1CCc2cc(F)ccc2O1
active: [1] 23.5 µM | [2] 20.9 µM | [3] 20.9 µM | [4] 23.5 µM

CCN1CCCC1CNC(=O)c1cc(S(N)(=O)=O)ccc1OC (stereo not drawn)
inactive: [1] | [3]
active: [2] 16.6 µM

CC1CC2C3CCC4=CC(=O)C=C[C@]4(C)[C@@]3(F)[C@@H](O)C[C@]2(C)[C@@]1(O)C(=O)CO (stereo partly drawn)
inactive: [1] | [2] | [3] | [4]

COc1ccc2c(c1)c(CC(=O)OCC(=O)O)c(C)n2C(=O)c1ccc(Cl)cc1
inactive: [1] | [2] | [3] | [4]

O=C(O)c1ccc(-n2nc(-c3ccccc3O)nc2-c2ccccc2O)cc1
active: [1] 20.9 µM | [2] 14.8 µM | [3] 20.9 µM

CC1=C(C(=O)O)N2C(=O)[C@@H](NC(=O)C(N)c3ccccc3)[C@H]2SC1 (stereo partly drawn)
inactive: [1] | [2] | [3] | [4]

CCC(=O)O[C@]1(C(=O)SCF)[C@H](C)C[C@H]2[C@@H]3C[C@H](F)C4=CC(=O)C=C[C@]4(C)[C@@]3(F)[C@@H](O)C[C@@]21C
active: [1] 16.6 µM
inactive: all other assays above

CNS(=O)(=O)CCc1ccc2[nH]cc(C3CCN(C)CC3)c2c1
active: [1] 0.372 µM | [2] 0.235 µM | [3] 2.64 µM | [4] 1.48 µM

COCCCOc1cc(C[C@@H](C[C@H](N)[C@@H](O)C[C@H](C(=O)NCC(C)(C)C(N)=O)C(C)C)C(C)C)ccc1OC
inactive: [1] | [2] | [3] | [4]

Clc1ccccc1CN1CCc2sccc2C1
inactive: [1] | [2] | [3] | [4]

CC(C(=O)O)c1ccc2c(c1)CC(=O)c1ccccc1S2 (stereo not drawn)
inactive: [1] | [2] | [3] | [4]

O=C(O)CSCC(=O)NC1CCSC1=O (stereo not drawn)
inactive: [1] | [2] | [3] | [4]

CC(=O)[C@H]1CC[C@H]2[C@@H]3CCC4=CC(=O)CC[C@]4(C)[C@H]3CC[C@]12C
active: [1] 3.32 µM | [2] 3.32 µM | [3] 9.35 µM | [4] 3.72 µM

COC(=O)Nc1nc2ccc(S(=O)c3ccccc3)cc2[nH]1 (stereo not drawn)
active: [1] 11.8 µM | [2] 18.7 µM | [3] 13.2 µM | [4] 11.8 µM

O=C(NCC1CN(c2ccc(N3CCOCC3=O)cc2)C(=O)O1)c1ccc(Cl)s1 (stereo not drawn)
inactive: [1] | [2] | [3] | [4]

NC(=O)c1cccc(N)c1
inactive: [1] | [2] | [3] | [4]

O=C(O)CCn1c2c(c3ccccc31)C[C@H](NS(=O)(=O)c1ccc(F)cc1)CC2
inactive: [1] | [2] | [3] | [4]

C[C@@H]1C[C@H]2[C@@H]3CCC4=CC(=O)C=C[C@]4(C)[C@@]3(Cl)[C@@H](O)C[C@]2(C)[C@@]1(OC(=O)c1ccco1)C(=O)CCl
inactive: [5] | [6]
active: [1] 3.72 µM | [2] 4.69 µM | [3] 11.8 µM | [4] 11.8 µM

CCCCOc1ccc(CC(=O)NO)cc1
active: [1] 6.62 µM | [2] 7.43 µM | [3] 10.5 µM | [4] 5.26 µM
inactive: [5] | [6]

CNNCc1ccc(C(=O)NC(C)C)cc1
inactive: all assays above

COc1ccc2cc3[n+](cc2c1OC)CCc1cc2c(cc1-3)OCO2
inactive: [5] | [6]
active: [1] 8.33 µM | [2] 5.9 µM | [3] 11.8 µM | [4] 7.43 µM

COC(=O)Nc1nc2ccc(C(=O)c3ccccc3)cc2[nH]1
inactive: [5] | [6]
active: [1] 0.662 µM | [2] 1.48 µM | [3] 0.526 µM | [4] 0.418 µM

CN(CCOc1ccc(CC2SC(=O)NC2=O)cc1)c1ccccn1 (stereo not drawn)
active: [1] 6.62 µM | [2] 10.5 µM
inactive: all other assays above

Nc1[nH]c(=O)ncc1F
active: [2] 18.7 µM | [4] 13.2 µM
inactive: all other assays above

Cc1cccc(N(C)C(=S)Oc2ccc3ccccc3c2)c1
inactive: all assays above

N[C@@H](C(=O)N[C@@H]1C(=O)N2C(C(=O)O)=C(Cl)CS[C@H]12)c1ccccc1
inactive: all assays above

CO[C@@]12[C@H](COC(N)=O)C3=C(C(=O)C(C)=C(N)C3=O)N1C[C@@H]1N[C@@H]12
active: [1] 0.0332 µM | [2] 0.0418 µM | [3] 0.0662 µM | [4] 0.0037 µM | [5] 17.8 µM
inactive: [6]

CN1CCN(c2c(F)cc3c(=O)c(C(=O)O)cn(CCF)c3c2F)CC1
inactive: all assays above

Cc1cccc(Nc2ccncc2S(=O)(=O)NC(=O)NC(C)C)c1
inactive: all assays above

COc1cccc(N(C)C(=S)Oc2ccc3c(c2)CCCC3)n1
inactive: all assays above

O=NN(CCCl)C(=O)NC1CCCCC1
inactive: all assays above

CCC(C)(C)c1ccc(CC(C)CN2C[C@@H](C)O[C@@H](C)C2)cc1 (stereo partly drawn)
inactive: all assays above

COc1c(N2CCNC(C)C2)c(F)cc2c(=O)c(C(=O)O)cn(C3CC3)c12 (stereo not drawn)
inactive: all assays above

Cc1noc(NS(=O)(=O)c2ccc(N)cc2)c1C
inactive: all assays above
